# NS1 inh: blocks influenza NS1 protein function | actives 0.4% (n = 270,000) | Potency, µM (highest dose often 46.1 µM), without a hit: at the highest dose activity, positive = more growth; further: potency means the concentration at half of the fitted maximal effect; actives are rising curves; nearly all actives have a fitted effect of over 50% in size
#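 Growth recovery, yeast-based: influenza A NS1 expressed in S. cerevisiae causes slow growth, and suppressors are detected by OD600. The parent strain without NS1 is used as positive control.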
# SARS PLpro yeast: blocks SARS-CoV papain-like protease in a yeast assay | S. cerevisiae expressing SARS-CoV PLpro, growth rescue | Potency, µM (highest dose often 32.9 µM), inactives show at the highest dose activity, positive = growth rescue, hits mostly activators | actives 0.19% (n = 330,000); further: potency means the concentration at half of the fitted maximal effect; 0% is about no effect; nearly all actives have a fitted effect of over 55% in size
# Shiga toxin inh: blocks Shiga toxin action in Vero cells | Vero cells, Shiga toxin protein synthesis inhibition reporter | inhibition, % at 38.7 µM | actives 9.2% (n = 290,000) | AID 2315; in the data active means inhibition mostly above about 28%, no sharp cut-off; inactive means mostly below about 43%; further: 0% is about no effect
# CHX counter: counter-screen for Shiga toxin inhibitors: cycloheximide protein synthesis inhibition. actives 12% (n = 300,000). max response, %. cell reporter, cycloheximide protein synthesis inhibition counterscreen. AID 2314; in the data active means max response mostly above about 13%, no sharp cut-off; inactive means mostly below about 14%; further: read at 38.3 µM for the half of the compounds with a filed dose; 0% is about no effect
# * = called active by the depositor; i = inactive; ? = inconclusive; . = not tested or not shown; [ ] = dose if it differs, or a comment. A selection: hits, their analogues and other compounds. The true share with any hit is near 12%. Unless noted, the call rests on the fitted dose curve.
SMILES,NS1 inh,SARS PLpro yeast,Shiga toxin inh,CHX counter
NNc1nc(Nc2ccccc2)nc(Nc2ccccc2)n1,.,-4.1%,35.8*,28.0
Nc1c(C(=O)Nc2cccc(F)c2)nnn1-c1ccc2c(c1)OCCO2,2.7%,4.4%,69.6*,20.4*
O=C(/C=C/c1ccccc1)Nc1ccc(C(=O)N2CCCCC2)cc1,-4.8%,-0.5%,44.4*,13.6
O=C(CSc1ccc(S(=O)(=O)N2CCOCC2)cn1)Nc1ccc(F)c(F)c1,.,-3.7%,.,.
CC(NS(=O)(=O)c1c(N)n(C)c(=O)n(C)c1=O)c1ccccc1 (stereo not drawn),-7.9%,-5.6%,57.4*,29.4*
Nc1nc2n(n1)C(c1cccs1)CC(c1ccc(F)cc1)N2 (stereo not drawn),2.2%,-2.7%,2.4,-0.9
C=CCn1c(=S)[nH]c2ccccc2c1=O,5.0%,?,-3.9,-0.9
NC(=O)c1cc2c3ccccc3ccn2c1-c1ccccc1,-44.4%,-4.6%,94.0*,52.0*
C=CCn1c(O)c(/C=C2\C=Nc3ccccc32)c(=O)[nH]c1=O,2.3%,0.6%,12.7,1.5
O=C(NCc1ccco1)c1cc(-c2ccccc2)on1,-1.6%,-4.3%,104.5*,48.1*
CCn1c(SCC(=O)OC(C)C)nnc1-c1ccccc1OC,.,0.6%,-13.5,12.1
CC(C)=Cc1oc2ccc([N+](=O)[O-])cc2c1N1CCOCC1,-5.2%,0.3%,64.9*,20.8*
CSc1ccccc1NC(=O)NCCCl,-0.8%,2.9%,-5.7,7.8
CC(=O)Oc1cccc(Nc2ncnc3ccccc23)c1,-14.7%,3.2%,.,19.2*
COC(=O)/C=C/C(=O)Nc1cccnc1,-12.0%,5.7%,30.0,-5.3
COc1ccc(S(=O)(=O)N[C@@H](C)C(=O)OCC(=O)Nc2cc3oc4ccccc4c3cc2OC)cc1,-2.3%,1.2%,102.7*,14.9*
COC(=O)c1nc(N)sc1C(C)C,-3.5%,0.6%,-4.2,6.0
CC(C)c1nc2sc3c(c2c(=O)[nH]1)CC(C)(C)OC3,3.5%,0.4%,-3.2,1.9
Cc1cc(=O)oc2cc(NC(=O)C(C)Oc3ccc(F)cc3)ccc12 (stereo not drawn),.,0.5%,.,.
Cc1cc(C(C)(C)C)cc(CNC2CCCCC2)c1O,-5.6%,.,.,.
CCCC[C@]12Cc3cc(OC)c(OC)cc3C(O1)c1c(cc(-c3ccccc3)oc1=O)O2,18.0%,-3.1%[6.58 µM],i,-1.2
Cc1nc(C)c(-c2csc(NCc3ccccc3)n2)s1,-40.1%,-57.1%,30.8,32.6*
Cc1cccc(Nc2nc(N)nc(-c3oc4ccccc4c3C)n2)c1,3.5%,-2.6%,89.1*,53.3*
Cn1nccc1C(=O)Nc1ccn(C23CC4CC(CC(C4)C2)C3)n1,-34.5%,-32.7%,68.1*,44.5*
CCOC(=O)C1(Cc2ccccc2)CCCN(C(=O)C=C(C)C)C1 (stereo not drawn),-38.1%,-4.5%,86.0*,24.2*
SMILES,NS1 inh,SARS PLpro yeast,Shiga toxin inh,CHX counter
NC(=O)C(=O)NCCCN1CCOCC1,-0.3%,1.0%,-6.0,-4.8
O=C(CSC1=NCCS1)N1CCN(c2ccccc2)CC1,23.5%,17.0%,38.4*,26.4*
NC(=S)Nc1ccc2cn[nH]c2c1,.,0.9%,-7.1,-0.8
Cc1cccc(NC(=O)Nc2cccc(C#N)c2)n1,-2.6%,-0.6%,21.5,35.6*
O=C(COc1ccc(Cc2ccccc2)cc1)c1ccc(F)cc1,-0.6%,-7.2%,-17.0,34.8*
COc1ccc(C(=O)Nc2ccc(S(=O)(=O)Nc3onc(C)c3C)cc2)c(OC)c1,.,-7.2%,32.6,3.4
CS(=O)(=O)Nc1ccc(C(=O)NCCSc2ccc(Cl)cc2)cc1,14.5%,4.7%,-7.5,-1.1
Cc1ccc(-c2noc(-c3ccccc3F)n2)cc1,.,0.1%,108.5*,27.2*
CC(Oc1ccccc1)C(=O)Nc1ccccc1F (stereo not drawn),0.7%,-3.7%,-4.8,-0.5
O=C(NC1CCCC1)c1cc(-c2cccs2)on1,-17.3%,-5.1%,181.8*,56.9*
O=C(Nc1csc([N+](=O)[O-])c1)Nc1ccccc1Cl,-113.2%,-9.2%,53.5*,35.7*
COCCNC(=O)COc1ccc(C)cc1C,2.9%,13.7%,36.5,11.8
COc1ccc(OCCC(=O)OCC(=O)NCc2ccccc2)cc1,-3.1%,6.9%,-1.6,-3.0
O=C(CCS(=O)(=O)Cc1ccccc1)NCCc1ccccc1,.,1.7%,-5.1,-3.2
COc1ccc(N2CC(O)=C(c3nc4ccccc4s3)C2=N)cc1,-30.2%,-5.5%,67.7,19.7*
O=C(Nc1nnc(-c2ccco2)s1)C1CCN(S(=O)(=O)c2ccc(Cl)cc2)CC1,-8.0%,4.4%,-10.9,-3.1
COc1cccc(C2N=C(c3ccccc3C)NO2)c1OC (stereo not drawn),-7.7%,-6.7%,51.2*,27.2*
O=C(CSc1ccc(Cl)cc1)N1CCN(c2c(Cl)cccc2[N+](=O)[O-])CC1,-87.3%,-15.5%,45.5,55.9*
COc1cccc(/C=N/NC(=O)c2ccoc2C)c1,-9.1%,-1.6%,57.2*,42.3*
COc1ccc(OC)c(Nc2ncnc3ccccc23)c1,-7.9%,-0.3%,-10.8,9.1
COc1cccc(OCc2cc(C(=O)NCc3ccc4c(c3)OCO4)no2)c1,-18.6%,3.0%,47.9*,43.7*
O=C(Nc1ccccc1F)c1ccc(-n2cncn2)nc1,-48.4%,4.2%,-17.4,-2.8
COc1ccc(-n2c(C)cc(C(=O)COc3ccc(C)nc3[N+](=O)[O-])c2C)cc1,17.5%,-10.0%,40.8,-2.6
COc1cccc(-c2cc(C(=O)N3CCCCC3C)no2)c1 (stereo not drawn),-7.9%,-0.2%,104.8*,28.0*
O=C(Nc1nccs1)c1cncc(Br)c1,.,0.9%,95.7*,48.5*
SMILES,NS1 inh,SARS PLpro yeast,Shiga toxin inh,CHX counter
CC(C)(C)C(=O)/C=c1\[nH]c(=O)/c(=C\c2ccc(F)cc2)s1,-4.5%,-24.6%,17.8,11.2*
COc1cc(C=O)ccc1OCC(=O)NC(C)(C)C,-1.8%,0.4%,5.5,1.3
COc1cccc(OCC(O)CN2CCC(CN3C(=O)c4cccc5cccc(c45)C3=O)CC2)c1 (stereo not drawn),.,1.8%,13.0,-4.6
CCn1c(SCc2c(F)cccc2Cl)nnc1-c1ccco1,-100.8%,10.2%,34.0*,12.4*
c1ccc(SCCOCCN2CCOCC2)cc1,14.6%,3.5%,25.1,14.8*
Cc1nnc(NC(=O)CCn2c(=O)oc3ccccc32)s1,3.1%,-1.3%,43.3,5.8
CC1(C)Oc2ccc(NC(=O)C3COc4ccccc4O3)cc2O1 (stereo not drawn),-184.0%,-29.3%,72.4,34.9*
COc1ccc(CCNC(=O)c2cc(=O)c3cc(C)ccc3o2)cc1,-13.1%,-20.9%,18.0,-2.0
CC(C)c1ccc(C(=O)NNC(=O)C2C3CCC(C3)C2C(=O)O)cc1 (stereo not drawn),16.2%,0.2%,101.2*,39.1*
